According to the supplement of paper PMC13380429:

System: Vero E6 infected with SARS-CoV-2
Assay: inhibition of SARS-CoV-2 cytopathic effect; higher = more antiviral protection, active = above 15
Conditions: 48 h

Measured: inhibition of SARS-CoV-2 cytopathic effect

C[C@]12CCC(=O)C=C1CC[C@@H]1[C@@H]2C(=O)C[C@]2(C)C(=O)CC[C@@H]12 [adrenosterone]
inactive: 1 nM 0.47% | 8.33 nM -2.37% | 100 nM 0.08% | 833.33 nM 1.4% | 10000 nM 2.11%

CC(C(=O)O)c1ccc2c(c1)CC(=O)c1ccccc1S2 (stereo not given) [zaltoprofen]
inactive: 1 nM 1.83% | 8.33 nM 2.8% | 100 nM 3.97% | 833.33 nM 0.28% | 10000 nM 1.17%

CNC(=O)Nc1ccc(-c2nc(N3CC4CCC(C3)O4)c3cnn(C4CCC5(CC4)OCCO5)c3n2)cc1
inactive: 1 nM -1.21% | 8.33 nM 1.24% | 100 nM 0.34% | 833.33 nM -0.87% | 10000 nM 9.1%

CCCc1ncc(C[n+]2ccccc2C)c(N)n1 [amprolium]
inactive: 1 nM 7.17% | 8.33 nM 1.36% | 100 nM 4.43% | 833.33 nM -0.09% | 10000 nM 0.03%

CCn1cc(-c2ccnc3[nH]c(-c4cccc(CN(C)C)c4)cc23)c(-c2ccc(NC(=O)N(C)C)cc2)n1
inactive: 1 nM 0.02% | 8.33 nM -2.56% | 100 nM -1.67% | 833.33 nM -3.22% | 10000 nM 1.16%

Cn1c(=O)c2[nH]c(Br)nc2n(C)c1=O [pamabrom]
inactive: 1 nM 1.59% | 8.33 nM 0.19% | 100 nM 1.39% | 833.33 nM 1.95% | 10000 nM -3.72%

COc1ccc(-c2cc(=O)c3c(O)cc(O[C@@H]4O[C@H](CO[C@@H]5O[C@@H](C)[C@H](O)[C@@H](O)[C@H]5O)[C@@H](O)[C@H](O)[C@H]4O)cc3o2)cc1O [diosmin]
inactive: 1 nM 3.94% | 8.33 nM -0.11% | 100 nM -2.26% | 833.33 nM 4.64% | 10000 nM -2.85%
